# BAZ2B inh: blocks human BAZ2B; Q9UIF8; AlphaScreen BAZ2B-H3K14Ac peptide displacement; Potency, µM (highest dose often 114 µM), actives largely listed as inhibitors; 360,000 compounds, 4.4% hits; AID 504333; also: nearly all actives have a fitted effect of over 60% in size
#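 AlphaScreen displacement: compounds (up to 110uM) incubated 30 min at room temperature with a preformed 50 nM BAZ2B/50 nM biotinylated H3K14Ac peptide complex in PBS pH 7.4 with Tween-20. Donor and acceptor beads at 10 ug/mL final added, 20 min light-protected before reading.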
# G9a block: G9a (human) methyltransferase inhibition | Potency, µM (highest dose often 102 µM), most hits filed as inhibitors | G9a H3K9 monomethylation, AlphaScreen, 2 h | 350,000 compounds, 8.8% hits; also: nearly all actives have a fitted effect of over 75% in size
#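 Using a bead-based AlphaScreen, monomethylated H3K9 product from 2 h room-temperature reactions (G9a 20 nM, peptide 500 nM, SAM 20 uM) was detected with 0.5 ug/mL rabbit anti-H3K9me1 antibody.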
# JMJD2A Tudor inh: JMJD2A Tudor domain (human) inhibition; 390,000 compounds, 4.4% hits; AlphaScreen JMJD2A-Tudor / H3K4me3 peptide binding; O75164; Potency, µM (titrated, usually from 114 µM), actives largely listed as inhibitors; AID 504339; also: nearly all actives have a fitted effect of over 50% in size
# HP1b chromo inh: blocks HP1-beta chromodomain binding to methylated histone tails | Potency, µM (titrated, usually from 114 µM), hits mostly inhibitors | P83916 | AlphaScreen HP1-beta / biotin-H3K9me3 peptide binding | 390,000 compounds, 0.56% hits; also: nearly all actives have a fitted effect of over 70% in size
#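 HP1-beta protein (50 nM final) preincubated 30 min at room temperature with biotinylated H3(1-18)K9me3 peptide (50 nM) in PBS pH 7.4, 0.01% Tween-20, then compound added for 30 min. AlphaScreen streptavidin donor/nickel chelate acceptor beads (10 ug/mL final), 30 min dark, luminescence read.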
# PI5P4Ka inh: PI5P4K alpha (human) kinase inhibition | PI5P4Kalpha enzyme, ADP-Glo luminescence, 60 min; active compounds read low | 330,000 compounds, 1.2% hits | max response, % | AID 652105; active = max response of -50% or lower; inconclusive = between -30% and -50%; inactive = -30% or higher; also: value at the top dose of about 77 µM
#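 qHTS, 1536-well: enzyme/substrate mix, compound by pin tool, 5 microM ATP final; RT 60 min; ADP-Glo reagents 1 (45 min) then 2 (30 min); luminescence.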
# L3MBTL1 inh: L3MBTL1 (human) inhibition | AlphaScreen L3MBTL1–H3K9me1 peptide binding | Potency, µM (series often up to 57.1 µM), usual class: inhibitors | 230,000 compounds, 0.66% hits; also: nearly all actives have a fitted effect of over 60% in size
# Target sequence (Q9Y468 whole entry, looked up): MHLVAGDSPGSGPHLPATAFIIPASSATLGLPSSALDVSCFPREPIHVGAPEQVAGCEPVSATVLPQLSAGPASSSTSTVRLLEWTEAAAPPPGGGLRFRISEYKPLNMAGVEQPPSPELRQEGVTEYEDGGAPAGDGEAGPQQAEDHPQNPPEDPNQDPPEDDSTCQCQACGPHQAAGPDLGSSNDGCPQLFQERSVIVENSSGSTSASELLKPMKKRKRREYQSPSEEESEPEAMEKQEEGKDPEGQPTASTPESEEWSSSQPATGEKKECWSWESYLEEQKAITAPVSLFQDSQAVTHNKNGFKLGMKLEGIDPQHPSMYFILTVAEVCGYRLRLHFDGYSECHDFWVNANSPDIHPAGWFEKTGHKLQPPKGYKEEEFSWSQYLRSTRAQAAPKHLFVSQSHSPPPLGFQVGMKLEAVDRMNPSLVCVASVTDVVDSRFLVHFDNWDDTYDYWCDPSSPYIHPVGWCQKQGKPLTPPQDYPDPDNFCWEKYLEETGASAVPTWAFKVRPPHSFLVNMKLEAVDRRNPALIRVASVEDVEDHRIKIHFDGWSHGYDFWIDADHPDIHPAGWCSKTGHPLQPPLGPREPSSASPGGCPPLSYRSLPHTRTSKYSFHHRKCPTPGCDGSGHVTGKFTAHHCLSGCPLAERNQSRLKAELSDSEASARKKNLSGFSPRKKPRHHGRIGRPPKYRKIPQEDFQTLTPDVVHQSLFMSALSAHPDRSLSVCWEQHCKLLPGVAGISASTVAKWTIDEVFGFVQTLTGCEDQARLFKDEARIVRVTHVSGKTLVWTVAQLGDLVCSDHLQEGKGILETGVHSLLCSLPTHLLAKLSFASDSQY
#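 L3MBTL1 50 nM + b-AHA-H3(1-15)K9me1 75 nM, 30 min RT; compound added, 30 min RT; streptavidin donor/Ni-chelate acceptor beads 10 ug/mL each final, 30 min RT dark; AlphaScreen read.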
# Hits are given with their value; - = inactive; ? = inconclusive; . = no result given; [ ] = remark or other dose. The list is not random: actives were taken first. Their share in the collection is about 11%. Unless noted, calls follow the shape of the dose curve; as a rule, active = well fitted inhibition curve with a large enough effect; inconclusive = small, poorly fitted or top-dose-only effect; inactive = no such curve, though single readings can be large or run the other way.
SMILES,BAZ2B inh,G9a block,JMJD2A Tudor inh,HP1b chromo inh,PI5P4Ka inh,L3MBTL1 inh
CCN(CC)S(=O)(=O)c1ccc(N2CCCC2)c(NC(=O)c2ccc(OC)cc2OC)c1,-,28.2µM,-,-,-,-
Nc1ccc(N2CCN(c3ncc(C(F)(F)F)cc3Cl)CC2)c(C(F)(F)F)c1,?,?,-,-,.,.
Cc1ccsc1CN(C(=O)COc1cccc(C)c1C)C1CCS(=O)(=O)C1 (stereo not given),-,-,-,-,.,.
O=C(COC(=O)/C=C/c1cccc(Br)c1)NCCc1ccccc1,-,-,-,-,-,-
CN(C)CCCN(C(=O)c1ccco1)c1nc2c(F)cc(F)cc2s1,-,-,-,-,-,.
Cc1c(C(=O)N2CCN(S(=O)(=O)c3cc(F)ccc3F)CC2)oc2ccccc12,79.4µM,?,-,-,-,-
C=Cc1ccc(N=Cc2c(O)ccc3ccccc23)cc1,-,1.6µM,?,-,-,.
CCOC(=O)/C(=N\Nc1ccc(Br)cc1)N1CC(C)OC(C)C1 (stereo not given),-,3.16µM,?,-,-,.
Cn1cc(SCC(=O)Nc2ccc3c(c2)OCO3)c2ccccc21,-,25µM,-,-,-,.
CCOc1ccc(C(=O)N2CCN(Cc3cc(=O)n4nc(-c5ccccc5Cl)sc4n3)CC2)cc1,-,-,-,-,.,.
O=C(CN1C(=O)CSC1=O)Nc1ccc(N2CCOCC2)cc1,-,16µM,-,-,-,-
CN(C1CCCCC1)S(=O)(=O)c1ccc2c(c1)c(=O)c(C(=O)NCCc1ccc(Cl)cc1)cn2C,.,-,-,-,.,.
COc1ccc(C2=CC(c3ccco3)n3ncnc3N2)cc1 (stereo not given),?,11µM,-,-,-,-
Cn1nc(C(F)(F)F)c2cc(C(=O)O)sc21,-,-,-[11.4 µM],-,-,.
Cc1cc(C)cc(NC(=O)CSc2nnc(-c3cc4occc4n3C)n2-c2ccccc2C)c1,-,?,-,-,.,.
COc1cc(/C=N/Nc2nc(C)cc(=O)[nH]2)cc(OC)c1O,-,28.2µM,-,-,-,.
Cc1cccc(-n2c(-c3ccco3)n[nH]c2=S)c1,-,2µM,5.6µM,-,?,-
COC(=O)C1(C)NC(c2ccccc2C)C2C(=O)N(c3ccc(F)cc3)C(=O)C21 (stereo not given),-,-,?,-,-,-
Cc1ccc(NC(=O)CN2C(=O)N/C(=C/c3ccc(N4CCOCC4)cc3)C2=O)cc1,-,-,-,-,-,?
COC(=O)CCC(=O)OC1(C)C(=O)C2=CN(Cc3ccc(OC)cc3)C(c3ccc(OC)cc3)=CC2=C(Br)C1=O (stereo not given),.,.,50µM,?,-,.
C=CCOc1ccc(C2C(C(=O)c3ccco3)=C(O)C(=O)N2CCCN(CC)CC)cc1 (stereo not given),-,?,-,-,-,-
O=C(NNc1c2ccccc2nc2ccccc12)c1ccc(O)cc1,28µM,?,-,?,-,?
CCC(C)C(NC(=O)OC(C)(C)C)C(=O)NC1COC2CC(n3cc(C)c(=O)[nH]c3=O)OC12 (stereo not given),.,.,-,-,.,.
Nn1c(SCc2c(F)cccc2F)nnc1-c1ccccn1,13µM,-,8.9µM,-,-,20µM
Cc1cccc(-c2nc(C#N)c(N3CCCCCC3)o2)c1,13µM,?,?,?,.,.
SMILES,BAZ2B inh,G9a block,JMJD2A Tudor inh,HP1b chromo inh,PI5P4Ka inh,L3MBTL1 inh
O=C1CCc2cc(NS(=O)(=O)c3ccc([N+](=O)[O-])cc3)cc3c2N1CC3,-,45µM,-,-,-,-
COc1ccc(-n2c(Cc3cccn3C)nnc2SCC(=O)Nc2ccccc2C)cc1,-,?,-,-,-,-
Cc1nnc(NC2CCCCC2)[nH]c1=O,-,-,-,-,-,-
COc1ccc(CN2CCN(C(=O)c3ccc(-c4ccccc4)cc3)CC2)c(OC)c1OC,?,-,-,-,-,.
O=C(O)CCC(=O)Nc1ccccc1Oc1ccccc1,-,-,20µM,-,-,-[11.4 µM]
CN(C1CCCCC1)S(=O)(=O)c1ccc2c(c1)c(=O)c(C(=O)N1CCN(c3ccc(F)cc3)CC1)cn2C,.,-,-,-,.,.
COc1ccc(NC(=O)CSc2nnc(-c3ccccc3C)n2N)cc1,-,50µM,-,-,.,-
CC1CC(C)CN(C(=O)CCc2nnc3ccc(N4CCCCC4)nn23)C1 (stereo not given),-,79µM,40µM,-,-,.
CCOC(=O)N1CCc2c(sc(NC(=O)c3ccc(S(=O)(=O)N4CCCC4)cc3)c2C#N)C1,-,?,-,-,-82,-
CC1(C)OC(=O)C2(Cc3c(F)cccc3N3CCCC32)C(=O)O1 (stereo not given),.,.,-,-,.,.
COc1cccc(C2c3c(ncn(-c4cccc(C#N)c4)c3=N)Oc3ccc4ccccc4c32)c1 (stereo not given),.,.,79.4µM,.,.,.
CN(C)c1ccc(/C=C/c2nc(-c3ccccc3O)n(-c3ccccc3)n2)cc1,?,?,?,-,.,.
CCOC(=O)c1c(CN2CCN(CCO)CC2)n(-c2ccccc2)c2cc(Br)c(O)cc12,-,?,-,-,-,-
COc1ccc(CN2CCC(C)CC2)cc1OCc1ccccc1,-,-,-,-,-,-
COc1ccc(C(=O)CSc2nccn2C)cc1,-,50.1µM,-,-,-,.
Cc1occc1C(=O)NCc1ccccc1,-,-[0.0925 µM],-,-,-,-
CCS(=O)(=O)N1CC(=O)N(c2ccc(Cl)cc2C)C(C)(C(=O)NC2CCCCC2)C1 (stereo not given),-,-,-,-,.,.
CC(C)OC(=O)C(C(=O)C(F)(F)F)c1cc(NS(=O)(=O)c2ccc3ccccc3c2)c2ccccc2c1O (stereo not given),-,31.6µM,35.5µM,?,-,-
CC12CCC(=O)N1C(C(=O)Nc1nc(-c3ccccc3Cl)cs1)CS2 (stereo not given),-,50µM,-,-,-,-
COc1ccc(C(=O)COC(=O)CN2C(=O)C3C4CCC(C4)C3C2=O)cc1 (stereo not given),-,-,50µM,-,-,.
S=C1NC2=C(CCCC2)C2(CCCCC2)N1,-,7.1µM,-,-,-,-
CCCOc1ccc(C(=O)NNC(=S)NC(=O)CC)cc1,-,8.9µM,32µM,-,.,-
CN1CCN(C(c2ccccn2)c2cc(Cl)c3cccnc3c2O)CC1 (stereo not given),11µM,?,18µM,11µM,?,14µM
CCN(CC)S(=O)(=O)c1ccc(N2CCCC2)c(NC(=O)Cc2ccc(OC)cc2)c1,-,?,-,-,-,-
CCN(CC)c1nc2cc(OC)ccc2cc1C#N,-,-[12.7 µM],-,-,-,-
SMILES,BAZ2B inh,G9a block,JMJD2A Tudor inh,HP1b chromo inh,PI5P4Ka inh,L3MBTL1 inh
Cc1ccc(S(=O)(=O)CCC(=O)N(CCCN2CCOCC2)c2nc3ccccc3s2)cc1,-,45µM,-,-,-,-
OCCCc1nc2n(n1)C(c1cccs1)C=C(c1ccccc1)N2 (stereo not given),-,39.8µM,.,.,.,.
CN(C)c1ccc(S(=O)(=O)NCC(=O)NCCC2=CCCCC2)cc1[N+](=O)[O-],-,-,-,-,-,-
Clc1ccc2nc(CN3CCCCC3)cn2c1,-,50.1µM,-,-,.,-
Cc1ccc(C)c(OCCCNCc2ccccc2)c1,?,?,44.7µM,-,-,-
COC(=O)CCSCc1cn2cc(Cl)ccc2n1,-,40µM,-,-,-,-
CCOc1ccc(/C=C/c2nc(C#N)c(NC(C)CC)o2)cc1 (stereo not given),-,-,-,-,.,.
COc1cc(/C=N/n2cnn(Cc3ccccc3Cl)c2=S)cc(OC)c1OC,-,32µM,-,-,-,-
COc1ccc(NC(=O)CN(C)C(=O)c2ccc3[nH]c4c(c3c2)CC(C)CC4)cc1 (stereo not given),?,45µM,?,?,-,-

# Screens: PubChem BioAssay, National Center for Advancing Translational Sciences (NCATS)
